Screens: PubChem BioAssay, several laboratories
PLC-beta3 inh: human PLC-beta3 inhibitors, primary screen, biochemical, fluorescence. inhibition, % at 12.2 µM. hit rate 0.18% among 370,000. 1-phosphatidylinositol 4,5-bisphosphate phosphodiesterase beta-3 (Homo sapiens), Q01970. Purified PLC-beta3, fluorogenic substrate; in the data active = inhibition above about 11%;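 also: 0% = median of compound wells on plate and 100% = full blocker control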
H9c2 protect: cardioprotection against H2O2-induced cell death, primary screen, uHTS, H9c2 cells, ATPLite luminescence | AID 588492, 2011 | protection from H2O2 cell death, % at 20 µM | H9c2 cardiomyocytes, H2O2 injury protection, 2 h | hit rate 0.63% among 360,000;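 active = compounds giving at least 50% protection of heart cells from peroxide-induced death in the single-dose screen, raw or plate-pattern-corrected value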;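 also: 0% = DMSO wells with peroxide and 100% = DMSO wells without peroxide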
FAS-TE inh: FAS thioesterase domain inhibitors, primary screen, biochemical, fluorescence intensity, uHTS; recombinant FAS-TE, OMFH fluorogenic substrate, fluorescence endpoint; Fatty acid synthase (Homo sapiens), P49327; hit rate 0.67% among 360,000; inhibition, % at 15 µM;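 active = compounds whose normalised, plate-corrected inhibition of enzyme fluorescence in the single-dose primary screen is 50% or more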;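 also: 0% = DMSO with enzyme and 100% = substrate without enzyme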
Target sequence (P49327 whole entry, looked up, the tested form may be a part): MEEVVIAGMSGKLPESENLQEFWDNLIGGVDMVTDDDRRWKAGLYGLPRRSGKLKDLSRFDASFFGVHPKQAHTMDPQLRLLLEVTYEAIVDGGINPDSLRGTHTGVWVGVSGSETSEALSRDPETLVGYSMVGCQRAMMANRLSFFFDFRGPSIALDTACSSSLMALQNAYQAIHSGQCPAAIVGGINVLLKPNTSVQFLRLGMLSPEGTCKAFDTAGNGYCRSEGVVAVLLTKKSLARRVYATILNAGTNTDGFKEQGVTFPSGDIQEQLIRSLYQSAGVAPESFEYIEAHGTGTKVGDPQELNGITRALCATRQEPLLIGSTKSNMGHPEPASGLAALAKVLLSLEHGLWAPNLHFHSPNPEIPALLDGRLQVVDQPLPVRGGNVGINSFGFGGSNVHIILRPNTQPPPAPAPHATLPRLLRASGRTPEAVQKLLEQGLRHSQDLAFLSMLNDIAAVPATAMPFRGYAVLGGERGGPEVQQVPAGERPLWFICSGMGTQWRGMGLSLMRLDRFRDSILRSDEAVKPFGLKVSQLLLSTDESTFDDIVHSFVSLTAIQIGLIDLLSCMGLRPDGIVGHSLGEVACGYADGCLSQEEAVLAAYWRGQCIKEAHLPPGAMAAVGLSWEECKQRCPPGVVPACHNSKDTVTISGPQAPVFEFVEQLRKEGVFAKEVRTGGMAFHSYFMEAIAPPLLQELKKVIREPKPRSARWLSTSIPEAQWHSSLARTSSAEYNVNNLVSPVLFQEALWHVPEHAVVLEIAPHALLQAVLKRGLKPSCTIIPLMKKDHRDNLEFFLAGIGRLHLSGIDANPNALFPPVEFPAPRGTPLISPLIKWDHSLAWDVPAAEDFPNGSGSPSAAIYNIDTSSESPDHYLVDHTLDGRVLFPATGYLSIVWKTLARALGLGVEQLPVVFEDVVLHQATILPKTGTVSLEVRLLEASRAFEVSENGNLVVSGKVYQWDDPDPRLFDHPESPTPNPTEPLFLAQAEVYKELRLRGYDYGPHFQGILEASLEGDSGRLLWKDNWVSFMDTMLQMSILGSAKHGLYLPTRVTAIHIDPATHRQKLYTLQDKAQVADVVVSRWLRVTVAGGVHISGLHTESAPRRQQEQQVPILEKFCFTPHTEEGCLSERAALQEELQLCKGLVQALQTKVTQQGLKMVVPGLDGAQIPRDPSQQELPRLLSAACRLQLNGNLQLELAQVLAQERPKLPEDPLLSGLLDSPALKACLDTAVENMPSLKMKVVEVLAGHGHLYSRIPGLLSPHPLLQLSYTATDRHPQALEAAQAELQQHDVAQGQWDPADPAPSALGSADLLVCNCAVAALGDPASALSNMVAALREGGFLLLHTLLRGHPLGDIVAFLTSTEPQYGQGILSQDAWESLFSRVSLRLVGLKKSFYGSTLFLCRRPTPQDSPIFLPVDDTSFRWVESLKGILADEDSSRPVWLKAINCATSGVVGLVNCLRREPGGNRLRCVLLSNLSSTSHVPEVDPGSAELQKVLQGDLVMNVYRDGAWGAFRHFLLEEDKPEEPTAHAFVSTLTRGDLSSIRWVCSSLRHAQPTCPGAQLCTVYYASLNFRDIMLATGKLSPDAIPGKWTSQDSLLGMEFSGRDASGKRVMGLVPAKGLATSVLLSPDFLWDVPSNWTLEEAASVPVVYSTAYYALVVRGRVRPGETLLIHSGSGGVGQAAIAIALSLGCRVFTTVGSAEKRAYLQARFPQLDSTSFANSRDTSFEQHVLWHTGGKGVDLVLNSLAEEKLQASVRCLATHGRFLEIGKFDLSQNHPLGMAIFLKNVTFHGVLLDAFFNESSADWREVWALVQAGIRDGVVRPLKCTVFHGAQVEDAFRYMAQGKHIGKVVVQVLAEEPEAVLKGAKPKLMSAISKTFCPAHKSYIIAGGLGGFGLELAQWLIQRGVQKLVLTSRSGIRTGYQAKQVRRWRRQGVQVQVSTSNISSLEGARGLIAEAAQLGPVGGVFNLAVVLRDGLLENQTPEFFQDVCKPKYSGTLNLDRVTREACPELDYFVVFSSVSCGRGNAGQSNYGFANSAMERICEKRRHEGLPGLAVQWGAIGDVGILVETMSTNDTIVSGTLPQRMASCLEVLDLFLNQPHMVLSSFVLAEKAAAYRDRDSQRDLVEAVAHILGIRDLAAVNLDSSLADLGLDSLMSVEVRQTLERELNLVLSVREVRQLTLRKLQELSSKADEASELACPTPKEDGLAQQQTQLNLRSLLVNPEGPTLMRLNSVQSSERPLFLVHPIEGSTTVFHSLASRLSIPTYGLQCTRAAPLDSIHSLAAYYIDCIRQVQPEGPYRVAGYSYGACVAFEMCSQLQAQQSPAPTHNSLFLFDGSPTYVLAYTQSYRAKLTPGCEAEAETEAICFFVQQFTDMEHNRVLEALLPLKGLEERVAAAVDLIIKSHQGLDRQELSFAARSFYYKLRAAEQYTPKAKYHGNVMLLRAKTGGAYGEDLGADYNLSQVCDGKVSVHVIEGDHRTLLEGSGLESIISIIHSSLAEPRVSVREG
PLCg1 inh: PLC-gamma1 enzyme inhibitors, primary screen, biochemical, fluorescence, purified enzyme | fluorogenic substrate | inhibition, % at 12.2 µM | AID 720700, 2013 | hit rate 0.84% among 370,000 | 1-phosphatidylinositol 4,5-bisphosphate phosphodiesterase gamma-1 (Homo sapiens), P19174; in the data active = inhibition above about 9.5%
FAS-TE inh conf: FAS thioesterase domain inhibitors, confirmation, biochemical, fluorescence intensity, single concentration | recombinant FAS-TE, OMFH fluorogenic substrate | AID 624325, 2012 | inhibition, % at 15 µM | shares compounds with FAS-TE inh | hit rate 45% among 2,300;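 active = compounds inhibiting the enzyme by at least 50% at 15 µM in any one of the replicates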;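 also: 0% = enzyme with DMSO only and 100% = wells lacking enzyme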
Numbers without * were called inactive; / = no result given. Hits are enriched below; roughly 2.2% of the tested compounds scored in any of these assays.

SMILES | PLC-beta3 inh | H9c2 protect | FAS-TE inh | PLCg1 inh | FAS-TE inh conf
Cc1cccc(C)c1NC(=S)N=Nc1c(O)n(C)c2ccc(S(=O)(=O)N3CCOCC3)cc12 | -3 | 29 | 76* | -1 | 31
O=C(Cn1cnc2ccccc2c1=O)Nc1ccc2c(c1)OCO2 | 1 | -5 | -13 | 3 | /
COc1ccc2cc3cc(C(=O)N4CCCC(C)C4)oc3nc2c1 (stereo unspecified) | -29 | -1 | 71* | -20 | 71*
CCC(NC(=O)c1ccc2c(ccn2Cc2cccc(-c3ccccc3C(=O)O)c2)c1)c1ccccc1 (stereo unspecified) | -11 | / | / | -1 | /
CC(=O)c1cccc2c1OC(C)C(=O)N2Cc1ccc(Cl)cc1 (stereo unspecified) | -35 | 0 | 57* | -27 | 62*
CCOC1=C2CN(S(=O)(=O)c3ccc(C)cc3)[C@@H](c3ccccc3)C[C@H]2[C@H]2C(=O)N(c3ccccc3)C(=O)[C@H]2C1 | -31 | 0 | 69* | -22 | 9
COc1ccccc1/C=C(\NC(=O)c1ccc(OC)c(OC)c1)C(=O)Nc1cccc([N+](=O)[O-])c1 | -1 | 0 | 88* | -2 | 44*
S=C(Nc1ccccc1)Nc1ccccn1 | 4 | 4 | -2 | 1 | /
CCC(c1c[nH]c2ccccc12)c1cn(C)c2ccccc12 (stereo unspecified) | -11 | / | / | -8 | /
CN(C)S(=O)(=O)c1ccc2c(c1)C(=O)c1cc(S(=O)(=O)N(C)C)ccc1CC2 | 5 | -8 | 79* | 1 | 94*
Cc1ccc(S(=O)(=O)c2c(C(=O)c3ccccc3)cnc3cc4c(cc23)OCCO4)cc1 | -32 | -4 | 70* | -23 | 37
Cc1cccc(Nc2nc3c(c(=O)n(C)c(=O)n3C)n2Cc2ccccc2)c1 | 1 | 3 | 1 | 0 | /
COc1ncccc1C(=O)NC1CCCc2c1cnn2-c1ccc(C)c(C)c1 (stereo unspecified) | -12 | -11 | 7 | -3 | /
CC(=O)CC[C@H]1CC[C@]2(CCCN(S(C)(=O)=O)C2)O1 | 2 | / | / | 5 | /
O=C(NC1CCCCN(Cc2cccc(Cl)c2)C1=O)c1cccs1 (stereo unspecified) | 0 | / | / | 4 | /
CC(C)OC(=O)N(C)C[C@H]1OCc2cnnn2CCCC(=O)N([C@H](C)CO)C[C@@H]1C | -2 | 3 | -10 | 4 | /
COc1ccc([C@@H]2[C@@H]3C(=O)N(C(C)(C)C)C(=O)[C@@H]3[C@]3(Cc4ccc(Cl)cc4)C(=O)N(c4ccc(Br)cc4)C(=O)N23)cc1 | 2 | -3 | 88* | 0 | 55*
O=C(Nc1c(C(=O)N2CCOCC2)cnn1-c1ccccc1)c1ccc([N+](=O)[O-])cc1 | -7 | -1 | 52* | -2 | 56*
CCc1nc2c(OCc3ccc(Cl)cc3)cccn2c1N(C=O)Cc1ccccc1 | -8 | -6 | 64* | -6 | 71*
Cc1cc(C)c(C#N)c(N2CCN(CCOc3ccc(Cl)cc3)CC2)n1 | -8 | 5 | 50* | -8 | 33
O=C(NCCCCc1ccccc1)C1CC(c2cccc([N+](=O)[O-])c2)=NO1 (stereo unspecified) | -1 | -17 | 66* | -3 | 76*
COCc1cc(C)nc(SCC[N+](C)(C)CC(=O)Nc2ccccc2)c1C#N | -5 | -4 | 53* | -2 | 63*
O=[N+]([O-])c1cccc(S(=O)(=O)Nc2nc3ccccc3nc2Nc2cccc(S(=O)(=O)N3CCCCC3)c2)c1 | 2 | -29 | 82* | 2 | 17
CC(=O)c1ccc2c(c1)N(CCCN(C)C)c1ccccc1S2 | -80 | 3 | 3 | -66 | /
CN=C1S/C(=C/c2cc(C)n(-c3ccc(Cl)cc3F)c2C)C(=O)N1C | -19 | / | / | -11 | /
SMILES | PLC-beta3 inh | H9c2 protect | FAS-TE inh | PLCg1 inh | FAS-TE inh conf
O=C(NCCN1C(=O)S/C(=C\c2ccccc2F)C1=O)C1CCN(S(=O)(=O)c2cccs2)CC1 | -1 | -8 | 61* | 1 | 9
O=C(c1cccc([N+](=O)[O-])c1)N1CCN(c2ccccn2)CC1 | 0 | 8 | -2 | -1 | /
CCc1ccc(C(=O)C(C)OC(=O)Cc2n[nH]c(=O)c3ccccc23)cc1 (stereo unspecified) | -11 | 5 | 3 | 2 | /
Cc1ccc(NC(=O)/C(=C/C=C/c2ccccc2)NC(=O)c2ccccc2)cc1 | -12 | -6 | 63* | -6 | 22
O=C(c1ccccc1)c1nc2ccccc2n(CCCn2c(=O)c(C(=O)c3ccccc3)nc3ccccc32)c1=O | -14 | 12 | 60* | -7 | 17
COc1ccc(C)cc1S(=O)(=O)N(CC(=O)Nc1cc([N+](=O)[O-])ccc1C)c1ccc(C)c(C)c1 | 2 | -1 | 65* | 1 | 19
Cc1cccc([C@@H]2[C@@H]3C(=O)N(Cc4ccccc4)C(=O)[C@@H]3[C@]3(Cc4ccc(Cl)cc4)C(=O)N(c4cccc(Br)c4)C(=O)N23)c1 | -1 | -1 | 91* | 2 | 23
COc1ccc(NC(=O)CN(C)C(=O)C2CC(=O)N(CCc3ccc(OC)c(OC)c3)C2)cc1 (stereo unspecified) | -2 | -6 | -6 | 4 | /
CC1(C(=O)NS(=O)(=O)c2ccc(C#N)cc2)CCN1C(=O)c1cccc(F)c1 (stereo unspecified) | -2 | 2 | -3 | 5 | /
C=CCn1c(SCc2cc([N+](=O)[O-])cc3c2OCOC3)nc2cc(C(=O)O)ccc2c1=O | -5 | 16 | 83* | 2 | 77*
O=C1OCCN1C(=O)[C@H]1[C@H](c2ccc(F)cc2)C(c2ccc(F)cc2)=NN1c1ccc(Br)cc1 | / | 8 | 84* | / | 32
CCc1ccc(S(=O)(=O)ON2C(=O)c3ccccc3C2=O)cc1 | -13 | -1 | 81* | -8 | 72*
COc1cc(S(=O)(=O)Nc2ccc(C)cc2)ccc1N=Cc1c(C)[nH]n(-c2ccc(C)cc2)c1=O | 2 | -12 | 77* | 0 | 11
Cc1cccc([C@@H]2[C@@H]3C(=O)N(Cc4ccccc4)C(=O)[C@@H]3[C@]3(Cc4ccccc4)C(=O)N(c4ccc(C(F)(F)F)cc4)C(=O)N23)c1 | 3 | -3 | 90* | 3 | 27
Cc1ccc(Cc2c(C3CCCCC3)nc3ccc(Cl)cn23)cc1 | -13 | -8 | 7 | -8 | /
COc1ccc([N+](=O)[O-])cc1NC(=O)c1ccc(CN(c2ccc(C)c(C)c2)S(C)(=O)=O)cc1 | -2 | 3 | 68* | -1 | 34
CC(=O)NC1(C(F)(F)F)N=C2SCCN2C1=O (stereo unspecified) | 6 | 3 | -7 | -3 | /
CCOc1ccccc1NC(=O)c1cc(=O)c2ccccc2o1 | 1 | -2 | -1 | 3 | /
CCc1nc2ccc(C(=O)N(C)CCCN(C)C)cn2c1N(C)CCCc1ccccc1 | 0 | -2 | -3 | 0 | /
Cc1cccc([C@@H]2[C@@H]3C(=O)N(Cc4ccccc4)C(=O)[C@@H]3[C@]3(CC(C)C)C(=O)N(c4cccc(F)c4)C(=O)N23)c1 | 2 | 0 | 72* | 2 | 26
Cc1cc(NC(=O)c2cccs2)ncc1NC(=O)c1cccc(F)c1 | 2 | 6 | -4 | -5 | /
O=C(OC12CCCN(C1)/C(=C/c1ccccc1)C2)C1CCCCC1 (stereo unspecified) | -2 | / | / | 0 | /
